The source made the active and inactive calls. The calls were made as follows: active = hit-call score of the fitted dose curve at least 0.9, where 1 is the maximum; inactive = score below 0.9.
Assays:
[1] = BSK_CASM3C_SRB: Viability Assessment in the BioMAP Diversity Plus: CASM3C Assay (AID 2283050); details: primary human coronary artery smooth muscle cells;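 also: cells exposed to compound for 24 h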
[2] = read-out: Thrombomodulin, THBD (gene 7056); test: BSK_CASM3C_Thrombomodulin: BioMAP Diversity Plus: CASM3C Assay for Thrombomodulin Biomarker Activity (AID 2283051); details: primary human coronary artery smooth muscle cells; actives raise or lower the signal;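 also: thrombomodulin protein level measured by ELISA 24 h after dosing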
[3] = read-out: Tissue Factor, F3 (gene 2152); test: BSK_CASM3C_TissueFactor: BioMAP Diversity Plus: CASM3C Assay for Tissue Factor Biomarker Activity (AID 2283052); details: primary human coronary artery smooth muscle cells; actives raise or lower the signal;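 also: cell surface tissue factor protein level read by ELISA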
[4] = read-out: Interferon-gamma inducible Protein 10 (IP10), CXCL10 (gene 3627); test: BSK_hDFCGF_IP10: BioMAP Diversity Plus: hDFCGF Assay for Interferon-gamma inducible Protein 10 (IP10) Biomarker Activity (AID 2283053); details: primary human foreskin fibroblasts; actives raise or lower the signal
Summary of the method: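 Primary human foreskin fibroblasts exposed to chemicals for 24 h. IP-10 measured by ELISA; changes fitted bidirectionally against DMSO baseline.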

[5] = read-out: Urokinase-type plasminogen activator receptor (uPAR), PLAUR (gene 5329); test: BSK_CASM3C_uPAR: BioMAP Diversity Plus: CASM3C Assay for Urokinase-type plasminogen activator receptor (uPAR) Biomarker Activity (AID 2283054); details: primary human coronary artery smooth muscle cells; actives raise or lower the signal;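 also: cell-surface uPAR protein level quantified by ELISA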
[6] = read-out: Vascular cell adhesion molecule 1 (VCAM1), VCAM1 (gene 7412); test: BSK_CASM3C_VCAM1: BioMAP Diversity Plus: CASM3C Assay for Vascular cell adhesion molecule 1 (VCAM1) Biomarker Activity (AID 2283055); details: primary human coronary artery smooth muscle cells; actives raise or lower the signal;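 also: VCAM-1 protein level quantified by ELISA on the cells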
[7] = read-out: Collagen III, COL3A1 (gene 1281); test: BSK_hDFCGF_CollagenIII: BioMAP Diversity Plus: hDFCGF Assay for Collagen III Biomarker Activity (AID 2283056); details: primary human foreskin fibroblasts; actives raise or lower the signal
Summary of the method: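 Cells: human foreskin fibroblasts, primary. Dosing followed by 24 h incubation, then ELISA for collagen III. Both increases and decreases scored relative to DMSO.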

[8] = read-out: Epidermal growth factor receptor (EGFR), EGFR (gene 1956); test: BSK_hDFCGF_EGFR: BioMAP Diversity Plus: hDFCGF Assay for Epidermal growth factor receptor (EGFR) Biomarker Activity (AID 2283057); details: primary human foreskin fibroblasts; actives raise or lower the signal
Summary of the method: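 Primary human foreskin fibroblasts (hDFCGF system), sampled 24 h after dosing; EGFR quantified by ELISA. Bidirectional fit relative to DMSO baseline; SRB total-protein staining in parallel cultures for cytotoxicity.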

[9] = BSK_hDFCGF_Proliferation: Cell Proliferation Assessment in the BioMAP Diversity Plus: hDFCGF Assay (AID 2283059); details: primary human foreskin fibroblasts;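 also: curves fitted for both rise and fall of signal versus DMSO baseline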
Summary of the method: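 Sub-confluent human foreskin fibroblast cultures receive test chemical […]. Relative cell number is quantified by sulforhodamine B staining (0.1%, after 10% TCA fixation) at 560 nm, with bidirectional fitting referenced to DMSO.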

[10] = read-out: Macrophage colony-stimulating factor (MCSF), CSF1 (gene 1435); test: BSK_hDFCGF_MCSF: BioMAP Diversity Plus: hDFCGF Assay for Macrophage colony-stimulating factor (MCSF) Biomarker Activity (AID 2283060); details: primary human foreskin fibroblasts; actives raise or lower the signal
Summary of the method: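 M-CSF levels, determined by ELISA, are taken at 24 h after dosing human skin fibroblasts. Responses in either direction are fitted with DMSO serving as the baseline.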

[11] = BSK_hDFCGF_SRB: Viability Assessment in the BioMAP Diversity Plus: hDFCGF Assay (AID 2283061); details: primary human foreskin fibroblasts;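 also: cells exposed to compound for 24 h before the read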
Summary of the method: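 Cells were dosed with test chemical, cultured 24 h, fixed with 10% TCA, then stained with 0.1% SRB and read at 560 nm. The fibroblasts were human foreskin primary cells, and DMSO served as baseline.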

[12] = read-out: TIMP metallopeptidase inhibitor 1 (TIMP1), TIMP1 (gene 7076); test: BSK_hDFCGF_TIMP1: BioMAP Diversity Plus: hDFCGF Assay for TIMP metallopeptidase inhibitor 1 (TIMP1) Biomarker Activity (AID 2283062); details: primary human foreskin fibroblasts; actives raise or lower the signal
Summary of the method: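 Fibroblasts from human foreskin are treated with test chemical and harvested at 24 h. TIMP-1 is quantified by ELISA, and gain or loss of signal is scored against DMSO.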

[13] = read-out: Monokine induced gamma interferon (MIG), CXCL9 (gene 4283); test: BSK_hDFCGF_MIG: BioMAP Diversity Plus: hDFCGF Assay for Monokine induced gamma interferon (MIG) Biomarker Activity (AID 2283063); details: primary human foreskin fibroblasts; actives raise or lower the signal
Summary of the method: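 MIG signal, determined by ELISA, reflects 24 h chemical exposure of human skin primary fibroblasts. DMSO serves as negative control and baseline.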

[14] = read-out: Matrix Metallopeptidase 1 (MMP1), MMP1 (gene 4312); test: BSK_hDFCGF_MMP1: BioMAP Diversity Plus: hDFCGF Assay for Matrix Metallopeptidase 1 (MMP1) Biomarker Activity (AID 2283064); details: primary human foreskin fibroblasts; actives raise or lower the signal
Summary of the method: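 Primary human foreskin fibroblasts in the hDFCGF system were dosed with test chemical, and MMP1 was measured by ELISA 24 h later. Values come from bidirectional curve fitting against the DMSO baseline.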

[15] = read-out: Vascular cell adhesion molecule 1 (VCAM1), VCAM1 (gene 7412); test: BSK_hDFCGF_VCAM1: BioMAP Diversity Plus: hDFCGF Assay for Vascular cell adhesion molecule 1 (VCAM1) Biomarker Activity (AID 2283065); details: primary human foreskin fibroblasts; actives raise or lower the signal;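 as to AC50: VCAM-1 protein level quantified by ELISA after 24 h chemical exposure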
Summary of the method: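 Cells are dosed, cultured for 24 h, then VCAM-1 is quantified by ELISA; signal increases and decreases are both fitted relative to DMSO.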

[16] = read-out: Plasminogen activator inhibitor-1 (PAI1), SERPINE1 (gene 5054); test: BSK_hDFCGF_PAI1: BioMAP Diversity Plus: hDFCGF Assay for Plasminogen activator inhibitor-1 (PAI1) Biomarker Activity (AID 2283066); details: primary human foreskin fibroblasts; actives raise or lower the signal
Summary of the method: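 Human foreskin fibroblast primary cells, 24 h chemical exposure; PAI-1 measured by ELISA. Bidirectional fitting relative to DMSO; parallel cultures stained with SRB for total protein to flag overt cytotoxicity.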

[17] = read-out: Intercellular Adhesion Molecule 1 (ICAM1), ICAM1 (gene 3383); test: BSK_KF3CT_ICAM1: BioMAP Diversity Plus: KF3CT Assay for Intercellular Adhesion Molecule 1 (ICAM1) Biomarker Activity (AID 2283067); details: primary human keratinocytes with fibroblasts; actives raise or lower the signal
Summary of the method: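 Dose the keratinocyte/fibroblast co-culture, wait 24 h, measure ICAM-1 by ELISA, then fit increases or decreases against DMSO. Cytotoxicity is checked in parallel cultures by SRB total-protein staining.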

[18] = read-out: Interferon-gamma inducible Protein 10 (IP10), CXCL10 (gene 3627); test: BSK_KF3CT_IP10: BioMAP Diversity Plus: KF3CT Assay for Interferon-gamma inducible Protein 10 (IP10) Biomarker Activity (AID 2283068); details: primary human keratinocytes with fibroblasts; actives raise or lower the signal
Summary of the method: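 ELISA read-out of IP-10 after 24 h chemical dosing of human skin primary co-culture (keratinocytes, foreskin fibroblasts). Gain or loss of signal relative to DMSO, bidirectional curve fit.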

[19] = BSK_KF3CT_SRB: Viability Assessment in the BioMAP Diversity Plus: KF3CT Assay (AID 2283069); details: primary human keratinocytes with fibroblasts;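 also: total protein by sulforhodamine B staining as a cytotoxicity measure; fitted for both signal gain and loss against DMSO baseline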
Summary of the method: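 Human primary keratinocyte plus foreskin fibroblast co-culture exposed to chemicals for 24 h. Total protein measured by 0.1% sulforhodamine B staining after 10% TCA fixation, read at 560 nm; bidirectional fitting versus DMSO baseline.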

[20] = read-out: Interleukin-8 (IL8), CXCL8 (gene 3576); test: BSK_hDFCGF_IL8: BioMAP Diversity Plus: hDFCGF Assay for Interleukin-8 (IL8) Biomarker Activity (AID 2283058); details: primary human foreskin fibroblasts; actives raise or lower the signal
Summary of the method: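 IL-8 levels from compound-treated primary human fibroblasts were read by ELISA at 24 h, with DMSO serving as baseline for bidirectional fitting.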

Measured: AC50

CC=C(C)C(C)=O
active: [2] 3.97 µM | [7] 3.97 µM | [9] 20 µM | [15] 6.7 µM
inactive: [1] | [3] | [4] | [5] | [6] | [8] | [10] | [11] | [12] | [13] | [14] | [16] | [17] | [18] | [19]

CCCCCC1=CCCC1=O
inactive: [1] | [2] | [3] | [4] | [5] | [6] | [7] | [8] | [20] | [9] | [10] | [11] | [13] | [15] | [16] | [17] | [18] | [19]
active: [14] 16 nM

Oc1c(Cl)cc(Cl)c(Cl)c1Cl
inactive: [1] | [2] | [3] | [5] | [8] | [10] | [13] | [14] | [19]
active: [4] 31.1 µM | [6] 3.97 µM | [7] 10.4 µM | [9] 27.7 µM | [11] 28.7 µM | [15] 23.3 µM | [16] 24.6 µM | [17] 20 µM | [18] 20 µM

C=CC(=O)NCOCCCC
inactive: [1] | [2] | [3] | [4] | [5] | [6] | [8] | [20] | [9] | [10] | [11] | [13] | [14] | [15] | [16] | [17] | [18] | [19]

CC(C)[N+](C)(CCOC(=O)C1c2ccccc2Oc2ccccc21)C(C)C
inactive: [1] | [2] | [3] | [4] | [5] | [6] | [7] | [8] | [20] | [10] | [11] | [12] | [13] | [14] | [15] | [16] | [17] | [18] | [19]
active: [9] 0.471 µM

Clc1cc(Cl)c(Cl)c(Cl)c1Cl
inactive: [1] | [2] | [3] | [4] | [5] | [6] | [7] | [8] | [20] | [9] | [10] | [11] | [13] | [14] | [15] | [16] | [17] | [18] | [19]

CC(Cl)COP(=O)(OCC(C)Cl)OCC(C)Cl (configuration not stated)
inactive: [1] | [2] | [3] | [4] | [5] | [6] | [8] | [20] | [9] | [10] | [11] | [12] | [13] | [14] | [15] | [16] | [17] | [18] | [19]
